In PubChem BioAssay AID1159580 (chemical genetic matrix, 2015):
Among all 5,500 compounds or so, about 2,000 (36%) were called active. Another 18% or so got no clear call; they are omitted. No stated cut-off is given here; in the data, active means normalized growth mostly below about 0.91 (no sharp cut-off); inconclusive means no clear call, values can overlap the other calls; inactive means mostly above about 0.92. Some of the results follow.

Assay: chemical genetic growth profiling, strain panel (AID 1159580);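 further: tested at 20 µM; growth read once vehicle control cultures reached saturation at 30 °C; 1 = growth at the plate median or of vehicle wells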
Details: growth OD

Measured: normalized growth

CO[C@H]1CC(O[C@@H]2/C(C)=C/C[C@@H]3C[C@@H](C[C@]4(CC[C@H](C)[C@@H](C5CCCCC5)O4)O3)OC(=O)[C@@H]3C=C(C)/C(=N\O)[C@H]4OC/C(=C\C=C\[C@@H]2C)[C@]43O)O[C@@H](C)C1O (stereo not given in full)
active: S. cerevisiae deletion strains, locus YJR066W, strain TOR1, stronger effect = lower value 0.659 | S. cerevisiae deletion strains, locus YKR001C, strain vps1, stronger effect = lower value 0.745 | S. cerevisiae deletion strains, locus YLR039C, strain RIC1, stronger effect = lower value 0.492 | S. cerevisiae deletion strains, locus YLR113W, strain HOG1, stronger effect = lower value 0.284 | S. cerevisiae deletion strains, locus YLR262C, strain YPT6 (second series), stronger effect = lower value 0.312 | S. cerevisiae deletion strains, locus YLR262C, strain YPT6, stronger effect = lower value 0.415 | S. cerevisiae deletion strains, locus YLR342W, strain FKS1 (second series), stronger effect = lower value 0.526 | S. cerevisiae deletion strains, locus YNL183C, strain NPR1, stronger effect = lower value 0.512 | S. cerevisiae deletion strains, locus YPL051W, strain arl3, stronger effect = lower value 0.8 | S. cerevisiae deletion strains, locus YPL106C, strain sse1, stronger effect = lower value 0.62 | S. cerevisiae deletion strains, locus YPL256C, strain CLN2, stronger effect = lower value 0.629
inactive: S. cerevisiae deletion strains, locus YKL009W, strain mrt4, stronger effect = lower value 0.975 | S. cerevisiae deletion strains, locus YKL068W, stronger effect = lower value 1 | S. cerevisiae deletion strains, locus YKL085W, strain MDH1 (second series), stronger effect = lower value 0.997 | S. cerevisiae deletion strains, locus YKL085W, strain MDH1, stronger effect = lower value 0.997 | S. cerevisiae deletion strains, locus YKL160W, strain elf1, stronger effect = lower value 0.993 | S. cerevisiae deletion strains, locus YKL190W, strain CNB1, stronger effect = lower value 0.982 | S. cerevisiae deletion strains, locus YKR026C, strain gcn3, stronger effect = lower value 1.02 | S. cerevisiae deletion strains, locus YKR091W, strain srl3, stronger effect = lower value 1.01 | S. cerevisiae deletion strains, locus YLL001W, strain dnm1, stronger effect = lower value 0.974 | S. cerevisiae deletion strains, locus YLL026W, stronger effect = lower value 1.01 | S. cerevisiae deletion strains, locus YLL041C, strain sdh2, stronger effect = lower value 1.01 | S. cerevisiae deletion strains, locus YLR027C, strain aat2, stronger effect = lower value 1.01 | S. cerevisiae deletion strains, locus YLR058C, strain SHM2, stronger effect = lower value 0.987 | S. cerevisiae deletion strains, locus YLR102C, strain apc9, stronger effect = lower value 0.997 | S. cerevisiae deletion strains, locus YLR221C, strain rsa3, stronger effect = lower value 1.01 | S. cerevisiae deletion strains, locus YLR258W, strain gsy2, stronger effect = lower value 1 | S. cerevisiae deletion strains, locus YLR268W, strain sec22, stronger effect = lower value 0.928 | S. cerevisiae deletion strains, locus YLR320W, strain mms22, stronger effect = lower value 0.96 | S. cerevisiae deletion strains, locus YLR330W, strain CHS5, stronger effect = lower value 0.978 | S. cerevisiae deletion strains, locus YLR342W, strain FKS1, stronger effect = lower value 0.985 | S. cerevisiae deletion strains, locus YLR357W, strain rsc2, stronger effect = lower value 0.854 | S. cerevisiae deletion strains, locus YLR370C, strain arc18, stronger effect = lower value 0.993 | S. cerevisiae deletion strains, locus YLR371W, strain rom2, stronger effect = lower value 0.995 | S. cerevisiae deletion strains, locus YLR384C, strain iki3, stronger effect = lower value 1.01 | S. cerevisiae deletion strains, locus YLR418C, strain cdc73, stronger effect = lower value 0.936 | S. cerevisiae deletion strains, locus YML016C, strain PPZ1, stronger effect = lower value 0.995 | S. cerevisiae deletion strains, locus YML032C, strain rad52, stronger effect = lower value 0.987 | S. cerevisiae deletion strains, locus YML120C, strain ndi1, stronger effect = lower value 0.995 | S. cerevisiae deletion strains, locus YML124C, strain tub3, stronger effect = lower value 1 | S. cerevisiae deletion strains, locus YMR058W, strain fet3, stronger effect = lower value 1.02 | S. cerevisiae deletion strains, locus YMR078C, strain ctf18, stronger effect = lower value 0.986 | S. cerevisiae deletion strains, locus YMR125W, strain sto1, stronger effect = lower value 1.03 | S. cerevisiae deletion strains, locus YMR129W, stronger effect = lower value 1.02 | S. cerevisiae deletion strains, locus YMR205C, strain PFK2, stronger effect = lower value 0.997 | S. cerevisiae deletion strains, locus YMR223W, strain ubp8, stronger effect = lower value 0.993 | S. cerevisiae deletion strains, locus YMR231W, strain pep5, stronger effect = lower value 0.998 | S. cerevisiae deletion strains, locus YMR263W, strain SAP30, stronger effect = lower value 0.977 | S. cerevisiae deletion strains, locus YMR307W, strain GAS1, stronger effect = lower value 0.911 | S. cerevisiae deletion strains, locus YNL067W, strain RPL9B, stronger effect = lower value 0.988 | S. cerevisiae deletion strains, locus YNL071W, strain lat1, stronger effect = lower value 1.02 | S. cerevisiae deletion strains, locus YNL209W, strain ssb2, stronger effect = lower value 0.977 | S. cerevisiae deletion strains, locus YNL233W, strain BNI4, stronger effect = lower value 0.971 | S. cerevisiae deletion strains, locus YNL248C, strain rpa49, stronger effect = lower value 1.03 | S. cerevisiae deletion strains, locus YNL250W, strain rad50, stronger effect = lower value 0.967 | S. cerevisiae deletion strains, locus YNL271C, strain bni1, stronger effect = lower value 0.922 | S. cerevisiae deletion strains, locus YNL298W, strain CLA4, stronger effect = lower value 0.933 | S. cerevisiae deletion strains, locus YNL307C, strain MCK1, stronger effect = lower value 0.957 | S. cerevisiae deletion strains, locus YNL322C, strain KRE1 (second series), stronger effect = lower value 1.02 | S. cerevisiae deletion strains, locus YNL322C, strain KRE1, stronger effect = lower value 0.99 | S. cerevisiae deletion strains, locus YNR049C, strain mso1, stronger effect = lower value 0.984 | S. cerevisiae deletion strains, locus YNR052C, strain pop2, stronger effect = lower value 0.99 | S. cerevisiae deletion strains, locus YOL006C, strain TOP1, stronger effect = lower value 0.901 | S. cerevisiae deletion strains, locus YOL012C, strain htz1 0.49 | S. cerevisiae deletion strains, locus YOL147C, strain pex11, stronger effect = lower value 1.01 | S. cerevisiae deletion strains, locus YOR001W, strain rrp6, stronger effect = lower value 0.986 | S. cerevisiae deletion strains, locus YOR061W, strain CKA2, stronger effect = lower value 0.98 | S. cerevisiae deletion strains, locus YOR069W, strain VPS5, stronger effect = lower value 0.99 | S. cerevisiae deletion strains, locus YOR070C, strain gyp1, stronger effect = lower value 0.994 | S. cerevisiae deletion strains, locus YOR080W, strain dia2, stronger effect = lower value 1.02 | S. cerevisiae deletion strains, locus YOR083W, strain WHI5, stronger effect = lower value 1 | S. cerevisiae deletion strains, locus YOR106W, strain vam3, stronger effect = lower value 1.05 | S. cerevisiae deletion strains, locus YOR136W, strain idh2, stronger effect = lower value 0.974 | S. cerevisiae deletion strains, locus YOR144C, strain elg1, stronger effect = lower value 0.999 | S. cerevisiae deletion strains, locus YOR184W, strain ser1, stronger effect = lower value 0.991 | S. cerevisiae deletion strains, locus YOR231W, strain MKK1, stronger effect = lower value 0.962 | S. cerevisiae deletion strains, locus YOR265W, strain rbl2, stronger effect = lower value 0.995 | S. cerevisiae deletion strains, locus YOR270C, strain vph1, stronger effect = lower value 0.991 | S. cerevisiae deletion strains, locus YOR290C, strain snf2, stronger effect = lower value 1.04 | S. cerevisiae deletion strains, locus YOR316C, strain cot1, stronger effect = lower value 0.99 | S. cerevisiae deletion strains, locus YPL055C, strain LGE1, stronger effect = lower value 1 | S. cerevisiae deletion strains, locus YPL078C, strain atp4, stronger effect = lower value 1.03 | S. cerevisiae deletion strains, locus YPL240C, strain hsp82, stronger effect = lower value 1.01 | S. cerevisiae deletion strains, locus YPL241C, strain CIN2, stronger effect = lower value 0.979 | S. cerevisiae deletion strains, locus YPR119W, strain clb2, stronger effect = lower value 0.995 | S. cerevisiae deletion strains, locus YPR141C, strain kar3, stronger effect = lower value 0.992 | S. cerevisiae deletion strains, locus YPR163C, strain tif3, stronger effect = lower value 0.972 | S. cerevisiae deletion strains, locus YPR167C, strain met16, stronger effect = lower value 0.985 | S. cerevisiae deletion strains, strain wtn01, stronger effect = lower value 0.996 | S. cerevisiae strains, strain wild type, stronger effect = lower value 0.985
